Measured values as given in PubChem BioAssay (NCI).
About 83,000 compounds went through this panel and 20% of them were active in at least one assay; those are over-represented in the sample as a whole.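 Each cell line was grown in a 96-well plate and treated with one concentration of compound for 48 hours. Values below 10 were considered active.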 Unmarked numbers belong to inactive results. Active and inactive are the calls of the source.

What was measured:
Assay in all cases: NCI-60 one-dose screen, 48 h (100 = growth as untreated, 0 = no growth, -100 = all killed)
Conditions in all cases: 10 µM unless noted
SR leukemia = test system: SR leukemia
RPMI-8226 leukemia = test system: RPMI-8226 leukemia
OVCAR-8 ovarian = test system: OVCAR-8 ovarian
OVCAR-5 ovarian = test system: OVCAR-5 ovarian
OVCAR-4 ovarian = test system: OVCAR-4 ovarian
SK-OV-3 ovarian = test system: SK-OV-3 ovarian
IGROV1 ovarian = test system: IGROV1 ovarian
OVCAR-3 ovarian = test system: OVCAR-3 ovarian
HS 578T breast = test system: HS 578T breast
NCI/ADR-RES ovarian = test system: NCI/ADR-RES ovarian
T-47D breast = test system: T-47D breast
BT-549 breast = test system: BT-549 breast
MDA-MB-435 melanoma = test system: MDA-MB-435 melanoma
SW-620 colon = test system: SW-620 colon
MCF7 breast = test system: MCF7 breast
HCT-116 colon = test system: HCT-116 colon
HCC-2998 colon = test system: HCC-2998 colon
KM12 colon = test system: KM12 colon

| SMILES | growth (SR leukemia) | growth (RPMI-8226 leukemia) | growth (OVCAR-8 ovarian) | growth (OVCAR-5 ovarian) | growth (OVCAR-4 ovarian) | growth (SK-OV-3 ovarian) [%] | growth (IGROV1 ovarian) | growth (OVCAR-3 ovarian) | growth (HS 578T breast) | growth (NCI/ADR-RES ovarian) | growth (T-47D breast) | growth (BT-549 breast) | growth (MDA-MB-435 melanoma) | growth (SW-620 colon) | growth (MCF7 breast) | growth (HCT-116 colon) | growth (HCC-2998 colon) | growth (KM12 colon) |
| --- | --- | --- | --- | --- | --- | --- | --- | --- | --- | --- | --- | --- | --- | --- | --- | --- | --- | --- |
| COc1ccc(-c2nc(/C=N/Nc3cc(C)nc4ccc(Br)cc34)c(C)o2)cc1 | -21% (active) | -54.5% (active) | -53.3% (active) | -97.5% (active) | -94.9% (active) | 93.2 | -80.5% (active) | -96.6% (active) | -44.4% (active) | -65.9% (active) | -42.1% (active) | 91% | -95.6% (active) | -86.6% (active) | -75.2% (active) | -74.6% (active) | -67.1% (active) |  |
| Clc1cc2c(nn1)Nc1ccccc1S2 | 77.2% | 78.1% | 96.2% | 100% | 95.3% | 99 | 27.5% | 117% | 102% | 97.5% | 85% | 103% | 98.1% | 103% | 85.3% | 96.5% | 114% | 102% |
| COc1cccc(/C=C/C(=O)Nc2cc(OC)c3c(c2)OCO3)c1 | 81.5% | 57.1% | 105% | 89.1% | 96.4% | 104 | 108% | 110% | 98.8% | 93.2% | 94.7% | 108% | 78.9% | 107% | 102% | 100% | 97% | 89.1% |
| COc1ccc2[nH]c(C(=O)OCc3ccc4c(Cl)cc(Cl)c(O)c4n3)cc2c1 | -12.5% (active) | -34.6% (active) | -31.2% (active) | -71.8% (active) | -57.5% (active) | 68.8 | -92.4% (active) | -90% (active) | -16.1% (active) | -58.9% (active) | -65.9% (active) | -88.3% (active) | -85% (active) | -68.2% (active) | -21.3% (active) | -92.3% (active) | -39.7% (active) |  |
| Cc1ccc(S(=O)(=O)n2cc(C(=O)C(=O)Nc3ccncc3)c3ccccc32)cc1 | 28.8% | 37.5% | 43.2% | 57.6% | 56% | 96.6 | 45.1% | -12.1% (active) | 23.2% | 5.21% (active) | 48.4% | 37.5% | 1.27% (active) | 11.2% | 19.5% | 17.5% | 52.8% | 29.1% |
| C=C1c2nc3ccccc3n2C=C(c2ccc(Cl)cc2)N1Cc1ccccc1 | 23.7% | 35.3% | 75.6% | 99.9% | -8.06% (active) | 83.4 | 106% | 92.2% | 87% | 79.4% | 66% | 142% | 98.1% | 86.9% | 63% | 63% | 89.2% | 86.9% |
| Fc1ccc(-c2nc(-c3nc4ncccc4[nH]3)cc3c2[nH]c2ccccc23)cc1F | 76% | 45.7% | 66.6% | 93.5% | 60.2% | 111 | 62.3% | 82% | 96% | 61.4% | 51.7% | 84% | 66.1% | 102% | 38.7% | 30.3% | 100% | 71.9% |
| COc1ccc(/C=C2\N=C(c3ccccc3)N(C(=O)c3ccccc3O)NC2=O)cc1 | 64% | 46.2% | 109% | 98.5% | 105% | 100 | 98.2% | 118% | 93.8% | 93.1% | 96.6% | 92% | 95% | 100% | 92.8% | 92% | 93.7% | 92% |
| CC(C)(C)n1cc(-c2ccnc(NCCCNS(=O)(=O)c3ccccc3)c2)c(-c2cccc(O)c2)n1 | 20.9% | 10.5% | 52.4% | 67.7% | 55.9% | 88.6 | 51.1% | 54.1% | 51% | 56.9% | 23.8% | 47.4% | 54.8% | 14.5% | 25.1% | 36.8% | 18.5% | 26.9% |
| COC(=O)c1cc(=O)nc(N/N=C/c2ccco2)s1 | 87% | 96% | 107% | 108% | 96.7% | 117 | 93.4% | 106% | 106% | 104% | 87.8% | 109% | 114% | 108% | 39.5% | 93.8% | 102% | 101% |
| CCCCC(CC)OC(=O)C(Br)CC (configuration not stated) | 94.3% | 113% | 101% | 106% | 90.6% | 114 | 105% | 104% | 101% | 98.7% | 103% | 100% | 109% | 114% | 102% | 101% | 104% | 101% |
| CN1CCN(CCCOc2ccc3nc(Nc4ccc(Cl)c(C(F)(F)F)c4)ccc3c2)CC1 | 2.08% (active) | 18.1% | 73.6% | 72.1% | 66.6% | 91.4 | 46.2% | 59.3% | 46% | 62.8% | 76.7% | 102% | 59.6% | 0.0049% (active) | 27.1% | 26.3% | 6.68% (active) | 28.8% |
| O=C1/C(=C/c2ccccc2)CN(C(=O)CCN2CCC(=NO)CC2)C/C1=C\c1ccccc1 | 7.97% (active) | -28.6% (active) | 13.6% | 5.29% (active) | 15.3% | 77.5 | -5.65% (active) | -27% (active) | 17% | 14.6% | -2.11% (active) | 2.46% (active) | -58.1% (active) | -52% (active) | -21.5% (active) | -68.7% (active) | -65.5% (active) | -63.1% (active) |
| COc1cccc(/C=C2\Oc3cc(OCCCN4CCCC4)ccc3C2=O)c1OC | 70.8% | 88.6% | 94% | 94.9% | 99.9% | 110 | 96.1% | 99% | 93.9% | 97.3% | 97.2% | 87.7% | 99% | 98.6% | 87% | 83.7% | 113% | 102% |
| O=C(CCl)N(C1CCCCC1)C1CCCCC1 | 100% | 112% | 104% | 111% | 89.7% | 117 | 96.7% | 114% | 105% | 105% | 101% | 97.4% | 106% | 113% | 96.7% | 101% | 107% | 112% |
| O=C1C(Cl)=C(Nc2ccccn2)C(=O)c2ccccc21 | 81.4% | 56.5% | 29.5% | 115% | 30.2% | 108 | 34.4% | 26.9% | -9.73% (active) | 34.9% | 33.6% | 100% | -81.4% (active) | 30.5% | 29.6% | 19.9% | 110% | 86% |
| O=Nc1c(-c2cccc([N+](=O)[O-])c2)nc2ncccn12 | -27.8% (active) | -30.7% (active) | 81.1% | 93.5% | 86.5% | 101 | 40.5% | 44.9% | 107% | 97.5% | 73% | 73.4% | 99.2% | 18.2% | 70.2% | 51.1% | 93.6% | 89.3% |
| CC(C)(C)Nc1c(-c2cccs2)nc2ncccn12 | 92.4% | 94.2% | 104% | 108% | 103% | 99.9 | 102% | 102% | 97.8% | 104% | 93.1% | 105% | 107% | 103% | 93.8% | 98.6% | 100% | 97.5% |
